Most compounds without a hit are left out; they make up all but 2.4% or so of the library.
PTHR1 agonist – agonists of human PTHR1 parathyroid hormone receptor; HEK293 GP2 PTHR1 cells, GloSensor cAMP luminescence, 1 h; 410,000 tested, 0.075% active; Potency, µM (titrated, usually from 115 µM), without a hit: at the top dose activation, hits mostly activators; further: potency means the concentration at half of the fitted maximal effect; nearly all actives have a fitted effect of over 55% in size
Target sequence (Q03431 whole entry, looked up): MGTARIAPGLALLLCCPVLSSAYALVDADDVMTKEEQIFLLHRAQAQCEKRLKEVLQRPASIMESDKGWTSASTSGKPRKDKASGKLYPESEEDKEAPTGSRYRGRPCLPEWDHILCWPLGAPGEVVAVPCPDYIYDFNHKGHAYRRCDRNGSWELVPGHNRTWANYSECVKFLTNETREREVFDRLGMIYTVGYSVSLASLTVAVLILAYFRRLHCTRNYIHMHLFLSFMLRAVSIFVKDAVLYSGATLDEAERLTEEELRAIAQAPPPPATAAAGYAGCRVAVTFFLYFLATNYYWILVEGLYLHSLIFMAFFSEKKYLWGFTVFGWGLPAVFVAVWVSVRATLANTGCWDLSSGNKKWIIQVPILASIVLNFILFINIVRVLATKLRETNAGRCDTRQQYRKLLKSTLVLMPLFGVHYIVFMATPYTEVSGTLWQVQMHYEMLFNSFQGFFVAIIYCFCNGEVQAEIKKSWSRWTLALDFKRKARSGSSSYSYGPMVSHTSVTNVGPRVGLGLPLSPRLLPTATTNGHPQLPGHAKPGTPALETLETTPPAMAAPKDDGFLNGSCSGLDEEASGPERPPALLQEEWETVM
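HEK-293-derived GP2 cells expressing PTHR1 and a GloSensor cAMP reporter, 3,000/well, plated overnight, given luciferin plus IBMX (each 0.5 mM as added) for 1 h at 37 °C, then compound for 1 h at 37 °C. Luminescence was read after 15 min at room temperature.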
TRHR ag – agonists of human TRH receptor. activation, % at 2 µM. P34981. AID 493084. TRHR cells, calcium flux fluo-8, FDSS agonist mode. 360,000 tested, 0.18% active; in the data active means activation above about 30%; further: 0% is about no effect
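Steps: seed TRHR cells overnight; add fluo-8 no-wash Ca dye, RT 30 min–1.5 h; record 10 s baseline; pin-transfer compounds; monitor fluorescence 1 cycle/s for the agonist window. Calcium increases flag candidate agonists.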
TRHR enhancer – TRH receptor (human) allosteric enhancement. P34981. TRHR cells, fluo-8 calcium fluorescence, EC20 TRH enhancement. enhancement, % at 2 µM. 360,000 tested, 0.66% active. AID 493056; in the data active means enhancement above about 30%; further: 0% is about no effect
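TRHR-expressing cells loaded with fluo-8 calcium dye were read kinetically (ex 480/em 530) during compound addition, then stimulated with an EC20 of TRH (10 nM final). Enhancement of the Gq-mediated intracellular calcium response was scored.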
GLP-1R agonist – agonists of human GLP-1 receptor; P43220; HEK293 GLP-1R CRE-luciferase, luminescence, 4-6 h; cells express a hypersensitive GLP-1R form; Potency, µM (doses to about 45.6 µM), inactives show at the highest dose activation, most hits filed as activators; 380,000 tested, 0.007% active; further: potency means the concentration at half of the fitted maximal effect; % of control where 0% means no effect
GLP1R inv ag – GLP-1 receptor (human) inverse agonism | P43220 | HEK293 GLP-1R CRE-luciferase, luminescence, 24 h; GLP-1R form is constitutively active | Potency, µM (series often up to 38.3 µM), inactives show at the top dose activity change, negative = inhibition, actives largely listed as inhibitors | 410,000 tested, 1.6% active | AID 624417; further: potency means the concentration at half of the fitted maximal effect; on the % scale 0 is the no-effect control and ±100 the full control effect; nearly all actives have a fitted effect of over 55% in size
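Inverse agonists were sought by their lowering of basal cAMP reporter luciferase output in HEK293 cells stably carrying constitutively active human GLP-1R, after 24 h compound treatment.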
GLP1R cytotox – cytotoxic in the GLP-1 receptor inverse agonist counter-screen. HEK293 cAMP-luciferase reporter cells, luminescence, 24 h. Potency, µM (doses to about 38.3 µM), without a hit: at the top dose activity change, negative = inhibition, most hits filed as inhibitors. 410,000 tested, 0.13% active. AID 624418;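 further: loss of luciferase light is scored as toxicity; potency means the concentration at half of the fitted maximal effect; on the % scale 0 is the no-effect control and ±100 the full control effect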
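MLSMR compounds, 24 hr on cells at 37 deg C/5% CO2; luminescence after luciferase reagent (12 min RT). Inhibition counted as the undesired cytotoxic outcome.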
* marks the source's active call; other numbers are inactive results; i = inactive; ? = inconclusive; / = no result shown; [ ] = dose if it differs, or a comment. Unless noted, the call rests on the fitted dose curve; in most records, active means well fitted curve in the direction sought with a large enough effect; inconclusive means small, poorly fitted or top-dose-only effect, or another doubt; inactive means no such curve, though single readings can be large; an effect the other way counts as inactive or inconclusive.

SMILES | PTHR1 agonist | TRHR ag | TRHR enhancer | GLP-1R agonist | GLP1R inv ag | GLP1R cytotox
COc1cccc(Oc2ccc(OC)cc2C(=O)O)c1 | i | 0.2 | 2.9 | -3.2% | 14.1% | -14.3%
O=C(Nc1ccncc1)C1CCN(S(=O)(=O)c2ccccc2C(F)(F)F)CC1 | -38.0% | -0.1 | -2.0 | 6.0% | -23.8% | 16.7%
CN1CCN(CCOC2Cc3ccccc3Sc3ccc(Cl)cc32)CC1 (stereo not given) | ? | 0.8 | 0.0 | -25.2% | 8.91µM* | ?
CC(C)CC(COCc1cccc(Cl)c1)N1CCN(C(=O)c2ccc(C(F)(F)F)cc2)CCC1=O (stereo not given) | -49.5% | -0.2 | -2.5 | -2.3% | 10µM* | -13.0%
O=[N+]([O-])c1cc(C(F)(F)F)ccc1NCCNC(=S)Nc1ccc(Cl)cc1 | -22.1% | -0.4 | -10.3 | -5.9% | 11.2µM* | -57.2%
CC(Oc1cccc(Br)c1)C(=O)NNC(=O)c1ccccn1 (stereo not given) | -7.7% | / | / | 0.9% | 11.2µM* | ?
COc1cc(NC(=O)CCc2nnc3ccc(NCc4ccco4)nn23)cc(OC)c1 | i | -0.3 | 2.2 | 11.4% | 34.6% | -6.2%
Nc1cc(=O)[nH]c(SCC(=O)Nc2cc(S(=O)(=O)N3CCCCCC3)ccc2Cl)n1 | -31.7% | / | / | -4.9% | 12.1% | -1.0%
OC(c1ccccc1)c1nc(-c2cccc3cccnc23)cs1 (stereo not given) | -47.1% | / | / | 3.8% | ? | 2.2%
COc1ccc(NC(=O)/C(C#N)=C/c2ccc(C)o2)cc1 | i | -1.7 | 7.9 | / | -0.2% | -9.2%
CC(C)(CO)NCc1c(OCc2ccc(Cl)cc2)ccc2ccccc12 | -8.8% | 2.2 | -7.1 | -0.2% | 5.62µM* | ?
CC(C)[C@H]1COCCS(=O)(=O)N1Cc1ccccc1-c1cccc(Cl)c1 | -1.5% | / | / | -0.8% | ? | 20.6%
CCN(C(=O)COC(=O)c1nccnc1N)c1cccc2ccccc12 | -18.4% | / | / | 12.3% | 1.0% | 7.5%
O=C(c1ccccc1)c1cnc[nH]1 | i | 0.0 | 30.4* | 7.7% | 17.0% | 5.4%
COc1ccccc1N1CCN(C(=O)C(C)NC(=O)c2ccco2)CC1 (stereo not given) | i | -0.4 | 1.5 | -8.9% | -4.2% | 3.0%
Cc1cc(S(=O)(=O)Nc2ccc(-c3ccc(N4CCCCCC4)nn3)cc2)c(C)cc1Cl | i | 0.3 | 5.3 | / | 7.94µM* | -22.9%
Cc1noc(C)c1COC(=O)c1cccc(S(=O)(=O)N2c3ccccc3CC2C)c1 (stereo not given) | i | 0.4 | -1.7 | 2.7% | 14.1µM* | 2.8%
CCOc1ncccc1C(=O)OCC(=O)Nc1ccc(C)c(S(=O)(=O)N2CCOCC2)c1 | -26.6% | -0.6 | -3.6 | 21.0% | 41.0% | -3.6%
O=C(NC(=S)N1CCN(c2c(Cl)cccc2[N+](=O)[O-])CC1)c1cccs1 | -28.0% | -0.8 | 1.5 | -0.1% | 0.0% | 7.08µM*
CC(C)c1ccc(N2C(=O)CS(=O)(=O)C23C(=O)N(Cc2cccc(F)c2)c2ccccc23)cc1 (stereo not given) | i | 0.5 | -15.4 | 6.8% | -26.6% | 0.7%
CC(NC(=O)Nc1ccc(F)cc1)c1ccc2c(c1)OCO2 (stereo not given) | i | -0.7 | 4.7 | 9.8% | ? | 2.9%
CC(C(=O)NCCCc1ccccc1)n1cccc1C(=O)c1ccccc1 (stereo not given) | -15.1% | 0.3 | -7.1 | 12.6% | 11.2µM* | -8.1%
O=C1CN(C(=O)c2cccc(S(=O)(=O)N3CCCC3)c2)c2ccccc2N1 | -10.3% | -0.2 | 40.7* | -2.4% | 3.1% | -18.0%
COc1ccc(-c2ccc(NC(=O)c3ccco3)cc2)nn1 | -22.3% | -0.3 | -5.9 | -1.3% | 7.08µM* | 16.7%
Cn1c(=O)c2cc(NC(=O)CCc3ccccc3)ccc2n1Cc1cccc(C(F)(F)F)c1 | -31.8% | / | / | 6.4% | ? | -24.3%
SMILES | PTHR1 agonist | TRHR ag | TRHR enhancer | GLP-1R agonist | GLP1R inv ag | GLP1R cytotox
C=CCN1C(=O)/C(=C/c2ccc(OCC(=O)O)cc2)S/C1=N/c1nccs1 | -10.0% | -1.3 | 13.2 | -3.3% | 147.3% | ?
COc1cccc2c1C1COC3C4CC(C(=O)O)C(C(C2)N13)N4C (stereo not given) | i | / | / | -6.5% | 3.98µM* | ?
Cc1ccc(N2CCN(CC(O)COc3cccc4ccccc34)CC2)cc1 (stereo not given) | -26.3% | -0.8 | 4.0 | -6.3% | 11.2µM* | ?
Cc1cc(C)n(-c2ccc(C(=O)NC(C)C)cc2)n1 | ? | 0.4 | -8.1 | 1.3% | 5.5% | 16.7%
Cc1ccc(S(=O)(=O)N2[C@@H](c3ccccc3)C(C(=O)O)=CC[C@H]2c2ccc(Cl)c(Cl)c2)cc1 | -9.1% | -0.1 | -5.1 | -2.8% | ? | ?
CCC(=O)N1CCc2cc(Br)cc(S(=O)(=O)N3CCN(C(=O)c4ccco4)CC3)c21 | i | 0.2 | 1.4 | -3.5% | -31.0% | -10.4%
Cn1nc(C(C)(C)C)cc1C(=O)N1CCCCC1c1cc(C(=O)Nc2cccc(C#N)c2)no1 (stereo not given) | -34.7% | / | / | -0.1% | 10µM* | -1.1%
COc1ccc(-n2cc(CNCCc3ncc(C)[nH]3)c(-c3ccccc3Cl)n2)cc1 | i | 0.2 | 16.4 | 6.3% | ? | -2.4%
O=C(NCCc1c[nH]c2ccccc12)C(=O)c1c[nH]c2ccccc12 | -22.2% | 0.0 | 0.5 | -4.9% | 4.47µM* | -29.5%
Oc1ccc(/C=C/c2ccc3ccccc3n2)cc1 | -35.5% | 0.4 | 0.8 | 20.4% | ? | 175.6%
S=C(Nc1ccc(Cl)cc1)NC1CC2CCCC(C1)N2C1CC1 (stereo not given) | i | 0.1 | 0.8 | -2.3% | ? | -13.3%
CC(=O)c1cccc(NC(=O)NCCc2ccc(Cl)cc2)c1 | i | -0.4 | 5.9 | -2.0% | ? | -10.7%
COc1ccccc1N(Cc1ccccc1)S(=O)(=O)c1cccc(C(=O)Nc2ncccc2C)c1 | -7.1% | 0.1 | 0.1 | 6.6% | ? | -2.6%
O=Cc1cccnc1SCc1ccccc1 | -6.9% | / | / | 26.0% | -27.4% | -22.1%
COc1cc(C(=O)Oc2cccc(/C=N/NC(=O)c3cccnc3)c2)cc(OC)c1OC | i | 0.2 | 20.6 | 9.6% | -8.9% | -7.7%
O=C(N[C@H](CO)c1ccccc1)[C@H]1O[C@@H](n2ccc(=O)[nH]c2=O)[C@H](O)[C@@H]1O | ? | / | / | -2.3% | 2.6% | 3.6%
COc1ccc(-c2nc(CS(=O)CC(=O)N3CCN(C)CC3)c(C)o2)cc1OC (stereo not given) | 0.0% | 0.4 | 4.1 | 0.3% | 0.3% | -16.5%
CCc1sc2nc(SCC(=O)Nc3cc(C)on3)n(-c3cccc(OC)c3)c(=O)c2c1C | 11.7% | -0.6 | 11.6 | 9.2% | 0.0% | -9.3%
Cc1cc(F)ccc1NC(=O)c1ccc(NS(=O)(=O)c2cc(C(C)(C)C)ccc2C)cc1 | -8.0% | 0.1 | 19.5 | -3.8% | 4.47µM* | ?

Source: PubChem BioAssay
